Source: the supplement of paper PMC6555819

Test system: VDR:RXRa (NR concentration 270 nM, RXRa partner concentration 90 nM)
Test: PBM binding z-score (relative to random genomic background probes); higher = stronger binding; sequences stand for … in GC…GCGATTGACAGCGTAGAATGAAGG
Procedure: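 Protein-binding microarray (Agilent 4x180K custom design, double-stranded 60-nt probes: 5' GC cap, 34-nt variable region, 24-nt constant primer region; full probe sequence given). Purified or IVT nuclear receptor:RXRα heterodimers (3:1 NR:RXRα, mostly 270:90 nM) or homodimers were incubated for 1 h in PBS with 2% milk and no ligand, then detected with Alexa488 antibodies. Fluorescence from o1-orientation probes (~5 replicates averaged) was converted to z-scores against 500 random hg19 background probes. Variable regions are seed direct-repeat (DR0–DR5) sites, all their single-nucleotide variants and half-site ablations.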

| Sequence | PBM binding z-score |
| --- | --- |
| ATACAAAGGTGATCGTGAGGTCGTTGATACTAAC | 4.59 |
| GCTTACGGGTCAAAGGTTATAGGATGAATAGAAT | 5.56 |
| CGAACGAGGGCATGAGTTGAAAGCAAATGCCGAT | 1.25 |
| TCTGCTAGGTCAACGATGGTCAGCCAATCTGCTA | 1.66 |
| TGAATGCGGTTAAAGATCAGGGAACGTGGCGTCG | -0.54 |
| GATACAGGGACAGCTAGAGGCCAGAGTATGGAAA | -0.526 |
| GCAGCCAGGTGAAACGCAGGTAACTCAGGGTGGC | -0.929 |
| TAGCCTAGGCCAGATCGGGCCAGTATACGCTATA | -0.802 |
| ATACTAAGGTGATCGTGAGGTCGTTGATACTAAC | 3.72 |
| GATACAGGGTCAAGGCCAGAGGACGCGTATTGAT | 4.11 |
| GATACAGGGTTAGCTAGAGGCCAGAGTATGGAAA | 0.139 |
| ATCTCTAGGTAATACTCAGTTCAGTGAAGAACGC | 1.55 |
| CCTACTAGGCCAAAGGTCATTGATTCCAATGCTC | 5.12 |
| TCTAGTTGCTCAAAGGTCACACACTCGAAATGCG | 4.77 |
| TCTTGTATATCAAGCAGGTTAAGAAAGCCTGAGT | 0.659 |
| CCGACTGGGGCATAAGGTTACGATAAGCCAGCCC | 0.321 |
| ATCTCTAGGTAAGACTGAGTTCAGTGAAGAACGC | 2.75 |
| TCTTGTAGACCAACAGGAGGTTAAGAAAGATCGA | 0.492 |
| CGAACTAGGTCAAGGACAGTCAATCTCCGCACGC | 1.61 |
| CTCGAACGGTCGGTTGAGGTGAGTATACGGATAA | -0.265 |

| Sequence | PBM binding z-score |
| --- | --- |
| CCAGACAGGAGAAAGGTAACTCAGTCTGGTACGC | 0.0971 |
| CCTCGGAGGCCAACAGGAGGTCAGAGCTGCCAGA | 2.07 |
| TCATTTAGGTAAAAGGTGAAAGTCGGTGTGGTAA | 1.4 |
| TATACAGGGTCAAAGGCCACAGTACGAATGTCGA | 5.15 |
| AGAATGAGGTTAAGATCAGGGTAACAGAATACAT | 2 |
| TCGAGTGGGTTAGGGGCATTCAGAATGGCGTCGA | 1.04 |
| CACCCTAGGTCAGGGCCAGTATAGGAGGAACGTT | 0.555 |
| ATCTCTAGGTAAAGTTCAGTGAAAGATCGATAGA | 1.73 |
| ATCGAAAGGTCGTGTGGTGAGTATACAGAAAGGC | 3.66 |
| CCTTACGGGTCACTCCAGGTTATAGAATCGGAGT | 4.17 |
| TCGAGTCGGTTACCAATGGGGCATTCAGCTTTCT | -0.384 |
| GGAAGGAGGGCAAGTTGATAGCAGAGTTTGATGG | 0.934 |
| TCATGTAGATCAACAGGAGGTTAAGAAAGATCGA | 0.591 |
| ACTATTAGTTGAGACGAGGGCAGCCGATAGGTTG | 0.339 |
| GCGACTGCGGCATCAGCAGGTTACCATAACTTAA | -0.5 |
| ACTAGCAGTCCAAGGGTCACTCAAGATTAGTCCG | 2.86 |
| AGAATGAGGTAATTAAGATCAGGGAATTGCGGTC | 0.215 |
| TCTCGGAGGACACGAGAGGTCAGAGCTCGACATC | 3.41 |
| TCTAGGTGGTCACGGAGGTCACACACGACGGGTA | 6.02 |
| CCACGGAGGACAACAGGAGGTCAGAGCTGCCAGA | 2.13 |
